{"source": "PubChem BioAssay (Tox21)", "note": "Inconclusive results are not listed. Where a call stands in place of a potency, no number is given. Some structures have more than one record in an assay (separate samples or runs), and their calls can disagree. The source made the active and inactive calls. Calls follow the shape of the dose curve; as a rule, active = well fitted cell-killing curve with a large enough effect in the repeat runs; inconclusive = weak or mixed curves, or effect the other way; inactive = flat fitted curve, though single readings scatter. Potency is read from the fitted curve at half-maximal effect.", "data": [{"experiment": "Nuclear factor erythroid 2-related factor 2/antioxidant responsive element (Nrf2/ARE) small molecule agonists: qHTS cell viability counter screen in human keratinocytes (AID 1919968); also: nearly all actives have a fitted effect of over 55% in size", "conditions": "KeratinoSens HaCaT ARE cells viability, CellTiter-Fluor, 24 h; series mostly up to 92.4 µM", "description": "U.S. Tox21 Program National Center for Advancing Translational Sciences [NCATS] Division of Preclinical Innovation [DPI] U.S. Environmental Protection Agency [EPA] National Institutes of Environmental Health Sciences [NIEHS] National Toxicology Program [NTP] U.S. Food and Drug Administration [FDA] Tox21 Assay Overview: Oxidative stress has been implicated in the pathogenesis of a variety of diseases ranging from cancer to neurodegeneration. The antioxidant response element (ARE) signaling pathway plays an important role in the amelioration of oxidative stress. The KeratinoSens (Givaudan, Switzerland) is an in vitro test method which quantifies luciferase induction as a measure of activation of Keap1-Nrf2-antioxidationt/electrophile response element (ARE) dependant pathway in HaCaT human keratinocytes stably transfected with a selectable plasmid. The KeratinoSens assay is a cell-based assay with a reporter cell line to detect potential skin sensitizers by their ability to induce the Nrf2/ARE-response. The activation of the report gene under culture conditions can be detected by ONE-Glo Luciferase Assay System (Promega, Madison, WI). This cell line has been used to screen the Tox21 10K compound library to identify agonists that induce oxidative stress. The cytotoxicity of the Tox21 compound library against the KS-ARE cell line was tested in parallel by measuring the cell viability using CellTiter- Fluor assay system (Promega, Madison, WI) in the same wells.\nTox21 Assay Protocol Summary: HaCaT derived cell line KeratinoSens were dispensed at 1,500 cells/5uL/well in 1536-well white wall/solid bottom plates using a Multidrop Combi (ThermoFisher Scientific, Waltham, MA) dispenser. After the assay plates were incubated at 37 C/5% CO2 for 5 h, 23 nL of compounds dissolved in DMSO, positive controls or DMSO only was transferred to the assay plate by a pintool workstation (Kalypsys, San Diego, CA). The plates were incubated at 37 C/5% CO2 for 23 h, followed by addition of 1uL/well of CellTiter-Fluor reagent into the assay plates using a Flying Reagent Dispenser (Aurora Discovery, San Diego, CA) for cell viability readout that measures cytotoxicity. After 1 h incubation at 37 C/5% CO2 the fluorescence intensity was measured using a ViewLux (PerkinElmer, Shelton, CT) plate reader.", "values": [{"smiles": "CCC(C)(O)CCC=C(C)C", "note": "(stereo not given)", "Potency": "inactive"}, {"smiles": "N=C(N)c1ccccc1", "Potency": "inactive"}, {"smiles": "CC12CCC(C1)C(C)(C)C2O", "note": "(stereo not given)", "Potency": "inactive"}, {"smiles": "Clc1cc(Cl)c(Cl)c(Cl)c1Cl", "Potency": "inactive"}, {"smiles": "CCn1cc(C(=O)O)c(=O)c2cc3c(cc21)OCO3", "Potency": "inactive"}, {"smiles": "CC(C)(C)c1ccc(CCC=O)cc1", "Potency": "inactive"}, {"smiles": "NCCCN1CCN(CCCN)CC1", "Potency": "inactive"}, {"smiles": "CC1CC(=O)CC(C)(C)C1", "note": "(stereo not given)", "Potency": "inactive"}, {"smiles": "CNC(=O)NC", "Potency": "inactive"}, {"smiles": "C1=COCCC1", "Potency": "inactive"}, {"smiles": "CO[Si](CCCNCCC[Si](OC)(OC)OC)(OC)OC", "Potency": "inactive"}, {"smiles": "NC(=O)N[C@@H](CCC(=O)O)C(=O)O", "Potency": "inactive"}, {"smiles": "Nc1ccc(O)cc1", "Potency": "71.2 µM (active) and inactive"}, {"smiles": "O=c1oc2c(O)c(O)cc3c(=O)oc4c(O)c(O)cc1c4c23", "activity change, negative = cytotoxicity": "-4.32% [at 19 µM] (inactive)"}, {"smiles": "[Cl][In]([Cl])[Cl]", "Potency": "inactive"}, {"smiles": "COc1cc(C(=S)N2CCOCC2)cc(OC)c1OC", "Potency": "inactive"}, {"smiles": "CCOC(=O)c1cc(=O)c2c(OCC(COc3cccc4oc(C(=O)OCC)cc(=O)c34)OC(=O)[C@@H](N)CCCCN)cccc2o1", "Potency": "inactive"}, {"smiles": "O=S(=O)(O)c1cccc2c(S(=O)(=O)O)cccc12", "Potency": "inactive"}, {"smiles": "COc1ccccc1/C=C/C=O", "Potency": "inactive"}, {"smiles": "CC(C=O)Cc1ccc(C(C)(C)C)cc1", "note": "(stereo not given)", "Potency": "inactive"}, {"smiles": "CC(C)c1ccc2c(C(C)C)cc(C(C)C)c(S(=O)(=O)O)c2c1", "Potency": "inactive"}, {"smiles": "Clc1ccccc1-c1nc(-c2ccncc2)no1", "Potency": "inactive"}, {"smiles": "CCN[C@H]1CN(CCCOC)S(=O)(=O)c2sc(S(N)(=O)=O)cc21", "Potency": "inactive"}, {"smiles": "N#CCc1cccc(C(F)(F)F)c1", "Potency": "inactive"}, {"smiles": "Cc1ccc(N=Nc2c(O)ccc3ccccc23)c(C)c1", "Potency": "inactive"}, {"smiles": "CC(=O)N(O)CCCCCNC(=O)CCC(=O)N(O)CCCCCNC(=O)CCC(=O)N(O)CCCCCN", "Potency": "inactive"}, {"smiles": "CC(=O)[O][Al][O]C(C)=O", "Potency": "inactive"}, {"smiles": "OC[C@H]1O[C@H](O[C@H]2O[C@H](CO)[C@@H](O)[C@H](O)[C@H]2O)[C@H](O)[C@@H](O)[C@@H]1O", "Potency": "inactive"}, {"smiles": "CCCCCCCCCCCCCCO", "Potency": "inactive"}, {"smiles": "O=C(O)CN(CCCN(CC(=O)O)CC(=O)O)CC(=O)O", "activity change, negative = cytotoxicity": "-0.241% [at 19 µM] (inactive)"}, {"smiles": "CC(C)CC(=O)OCc1ccccc1", "Potency": "inactive"}, {"smiles": "Clc1ccc(C(c2ccccc2Cl)C(Cl)Cl)cc1", "note": "(stereo not given)", "Potency": "61.1 µM (active)"}, {"smiles": "CNC1(C)C2CCC(C2)C1(C)C", "note": "(stereo not given)", "Potency": "inactive"}, {"smiles": "CO[C@@]1(NC(=O)CSC[C@@H](N)C(=O)O)C(=O)N2C(C(=O)O)=C(CSc3nnnn3C)CS[C@@H]21", "Potency": "inactive"}, {"smiles": "CCOc1ccccc1C(N)=O", "Potency": "inactive"}, {"smiles": "CC(C)C(=O)OCCOc1ccccc1", "Potency": "inactive"}, {"smiles": "C=CC(=O)NCOCCCC", "Potency": "inactive"}, {"smiles": "Cc1cc(C)c(N)c(Cl)c1", "Potency": "inactive"}, {"smiles": "c1coc(CNc2ncnc3nc[nH]c23)c1", "Potency": "inactive"}, {"smiles": "CC1C(C)(C)C2=C(C(=O)CCC2)C1(C)C", "note": "(stereo not given)", "Potency": "inactive"}]}]}
